Experiment [1] is described as follows: compounds altering viability of human ES cells (AID 493140; call rule not given here;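 also: cells exposed to compounds for four days before counting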). Conditions: human embryonic stem cell survival screen; stronger effect = higher value.
Experiment [2] in a line: P. berghei load reduction in hepatocytes – cell-based, HepG2, luciferase luminescence, HepG2 viability, primary screen (AID 624349).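 Also: 100% = mean of DMSO negative control wells on the same plate.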 Conditions: P. berghei liver stage in HepG2, luciferase luminescence, concentration not given here; parasite load remaining: stronger effect = lower value; viability: measured here: HepG2 viability without parasites.
The nature of experiment [3]: Wnt pathway potentiators raising nuclear beta-catenin – imaging, WNT3A-conditioned medium, mouse C2C12, NPC library, primary screen (AID 1117326; in the data active = nuclear beta-catenin stimulation mostly above about 4.2%, no sharp cut-off; inactive = mostly below about 10%). Conditions: stronger effect = higher value.
A short description of experiment [4]: stimulators of insulin release from INS-1E, primary screen, cell-based, 5 mM glucose, NPC library (AID 1117329;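 active = compound raises insulin release from rat beta cells at 5 mM glucose, no numeric limit stated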). Particulars: rat INS-1E insulin secretion, at 10 µM, stronger effect = higher value.
The nature of experiment [5]: growth inhibition of GSK3B-pretreated HCT116 cells – cell-based, CellTiter-Glo, 0.2 to 20 µM (AID 1117336;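 active = compounds lowering colon cancer cell viability after pretreatment blocking the GSK3B kinase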). Conditions: HCT116 viability after GSK3B inhibitor, at 20 µM, stronger effect = higher value. A general note: Cellular ATP, detected with luciferase, serves as a proxy for viable cell number.
Experiment [6] in a line: inhibition of endothelial tube formation, primary screen, imaging, VEGF stimulated, CD31 staining, tube area, NPC library (AID 1117340;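 active = compound that reduces growth-factor-driven endothelial tube area in a mixed cell culture, no cutoff stated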). Conditions: VEGF-stimulated ADSC/ECFC co-culture, at 10 µM, stronger effect = higher value.
The nature of experiment [7]: GLP1 release stimulators, primary, NCI-H716, NPC library (AID 1117341;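 active = compound raises GLP1 secretion from the human gut endocrine cells, with no numeric limit stated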). Conditions: NCI-H716 cells, at 10 µM, stronger effect = higher value.
Experiment [8] is described as follows: HCT116 colon cancer cell growth inhibition, primary screen, CellTiter-Glo luminescence, NPC library (AID 1117342;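 active = compounds that lower survival of HCT116 colon cancer cells in the luminescence readout, no numeric limit stated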). Conditions: at 20 µM (top of the series).
Experiment [9] in a line: reduced SW480 viability measured with CellTiter-Glo, NPC library, primary (AID 1117343;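 active = compounds that lower viability of the colon cancer cells in the luminescence readout, with no numeric limit stated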). Particulars: CellTiter-Glo luminescence; at 20 µM (top of the series) unless noted.
The nature of experiment [10]: NPC library primary testing for decreased DLD-1 cell viability via CellTiter-Glo (AID 1117346;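 active = compounds that lower survival of DLD-1 colon cancer cells in the luminescence readout, no cutoff given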). Particulars: DLD-1 viability, CellTiter-Glo luminescence; at 20 µM (top of the series).
Experiment [11] in a line: viability loss with induced miR-34 in A549 – imaging, A549 dox-inducible miR-34, nuclei and caspase counts, primary screen (AID 1347080;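 active = compounds whose cell count with miR-34 switched on is under 0.7 times the count with it off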). Particulars: A549 miR-34 inducible, Hoechst nuclei count, 48 h.
Experiment [12] can be described thus: MELAS cybrid and Rieske KO viability enhancers – cell-based, MELAS cybrids, Rieske KO mouse fibroblasts, CellTiter-Glo, primary screen (AID 1508586;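 active = mean z-score across replicates of 1.96 or higher in either the MELAS or the Rieske mutant cell line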;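 also: z relative to plate mean and SD of compound and empty wells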). Particulars: low glucose.
Experiment [13] addresses NAD(+) hydrolase SARM1 (Homo sapiens) (UniProt Q6SZW1). Briefly: blocking NAD cleavage by SARM1 SAM-TIR – cell lysate, NAD-Glo luminescence (AID 1508614;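 active = compound whose remaining NAD level is above about 45 nM, limit read from the data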;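 also: higher remaining NAD means stronger inhibition of SARM1 NADase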). Conditions: SAM-TIR HEK293T lysate NADase, at 1 µM, stronger effect = higher value.
Experiment [14] in a line: galactose survival enhancers in mitochondrial complex I cybrids – cell-based, galactose medium, ATP luminescence, primary screen (AID 1645843;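 active = z-score of at least 1.8 in each of two replicates, scored against plate mean and spread of sample wells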;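 also: positive z means more ATP and so rescue of galactose-driven cybrid death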). Particulars: complex I mutant cybrid cells, 72 h, stronger effect = higher value.
Setting [15] is: stronger effect = lower value, cell number ratio, induced over uninduced.
Where [16] appears, read: measured here: relative caspase fold change +Dox/-Dox.
Setting [17] is: measured here: total cells with miR-34 induction, stronger effect = lower value.
[18] abbreviates: measured here: total cells without miR-34 induction.
Setting [19] is: MELAS cybrid survival, CellTiter-Glo 48 h, stronger effect = higher value.
Setting [20] is: Rieske KO mouse fibroblast survival, CellTiter-Glo 72 h.

Structures are written as SMILES. Several values for one entry are separate records, joined by “and”; a condition that tells them apart may be missing. Equal entries are not always repeated. Activity calls are given as the source filed them. Rule as the data show it, unless noted: active = parasite load remaining mostly below about 12% (no sharp cut-off); inactive = mostly above about 10%.

Sequence of NAD(+) hydrolase SARM1 (Homo sapiens) (Q6SZW1 whole entry, looked up): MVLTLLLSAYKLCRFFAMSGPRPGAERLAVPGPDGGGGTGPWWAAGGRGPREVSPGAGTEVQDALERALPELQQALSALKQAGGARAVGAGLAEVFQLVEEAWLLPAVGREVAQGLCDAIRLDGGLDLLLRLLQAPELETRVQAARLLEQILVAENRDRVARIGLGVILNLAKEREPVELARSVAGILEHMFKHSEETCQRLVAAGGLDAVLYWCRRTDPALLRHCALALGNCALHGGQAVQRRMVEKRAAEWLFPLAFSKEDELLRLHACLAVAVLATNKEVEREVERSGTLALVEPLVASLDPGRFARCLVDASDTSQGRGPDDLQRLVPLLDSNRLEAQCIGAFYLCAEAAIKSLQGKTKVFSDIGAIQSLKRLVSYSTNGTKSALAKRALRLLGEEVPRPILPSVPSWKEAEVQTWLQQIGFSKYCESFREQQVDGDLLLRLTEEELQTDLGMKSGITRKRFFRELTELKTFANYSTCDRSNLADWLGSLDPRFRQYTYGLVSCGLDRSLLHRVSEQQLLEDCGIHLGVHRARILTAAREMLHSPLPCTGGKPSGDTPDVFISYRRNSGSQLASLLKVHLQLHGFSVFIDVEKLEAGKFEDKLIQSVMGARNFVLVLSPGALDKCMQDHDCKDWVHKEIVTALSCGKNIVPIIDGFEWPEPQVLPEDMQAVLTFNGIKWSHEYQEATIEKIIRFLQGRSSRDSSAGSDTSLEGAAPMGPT

A word on the viability: it is a read-out of living cells in per cent, often relative to untreated cells. As to `O=C(O)COC(=O)Cc1ccccc1Nc1c(Cl)cccc1Cl`, the survival in experiment [1] is 18.6 (inactive). In addition, the parasite load remaining in experiment [2] was 25.9% (inactive) and 102% (inactive) and 21.3% (inactive). Also, in [2], the viability is 47% and 92.7% and 77%. The nuclear beta-catenin stimulation in [3] (at 10 µM) was 1.1% (inactive); in [3] (stimulation, at 2 µM) it was -1%. In addition, the insulin secretion stimulation in experiment [4] was 3.2% (inactive). Also, the viability decrease in experiment [5] is 30.7% (inactive). Moreover, in [6], the tube area decrease is -0.5% (inactive). Also, the GLP1 secretion stimulation in experiment [7] was 1% (inactive). Also, the inhibition of viability in experiment [8] is 26% (inactive). Moreover, the viability decrease (inhibition) in experiment [9] was 83.7% (active); in experiment [10], 20.5% (inactive). For the same molecule, the fold change in [11] (setting [15]) was 0.899 (inactive) and 0.88 (inactive); in experiment [11] (setting [16]), 1.19 and 1.2. For the same molecule, the cell count in [11] (setting [17]) is 8790 and 10000; in experiment [11] (setting [18]), 9770 and 11400. In addition, the z-score was -0.0312 (inactive) and 0.298 (inactive) in experiment [12] (setting [19]); -0.0287 and -0.406 in experiment [12] (setting [20]); 0.67 (inactive) in [14]. Besides, in [13], the remaining NAD was 10 nM (inactive).

As for `COc1ccc(-c2cc(=S)ss2)cc1`, the parasite load remaining in experiment [2] was 61.1% (inactive). Further, in experiment [2], the viability turned out to be 107%. Moreover, the nuclear beta-catenin stimulation in [3] (at 10 µM) is -1.5% (inactive); in [3] (stimulation, at 2 µM), -0.3%. For the same molecule, in experiment [4], the insulin secretion stimulation is 3.1% (inactive). In experiment [5], the viability decrease is 11.9% (inactive). Also, in experiment [6], the tube area decrease was -0.7% (inactive). In addition, in experiment [7], the GLP1 secretion stimulation is -6.2% (inactive). The inhibition of viability in [8] was 27.2% (inactive). In addition, the viability decrease (inhibition) was 22.2% (inactive) in experiment [9] and 11% (inactive) in [10]. The fold change in experiment [11] (setting [15]) was 0.899 (inactive); in experiment [11] (setting [16]) it was 1.14. For the same molecule, the cell count worked out at 8880 in [11] (setting [17]) and 9880 in experiment [11] (setting [18]). Besides, the z-score in experiment [12] (setting [19]) is 0.776 (inactive) and 0.734 (inactive); in experiment [12] (setting [20]) it was 0.201 and 0.472; in experiment [14] it was 0.675 (inactive).

As for `CC(=O)OCC(=O)[C@@]1(O)CC[C@H]2[C@@H]3CCC4=CC(=O)C=C[C@]4(C)[C@@]3(F)[C@@H](O)C[C@@]21C`, in experiment [1], the survival was 8 (inactive). In addition, the parasite load remaining in experiment [2] was 53.1% (inactive) and 126% (inactive). Moreover, the viability in experiment [2] was 50.3% and 103%. Further, the nuclear beta-catenin stimulation is 0.8% (inactive) in experiment [3] (at 10 µM) and 0% in experiment [3] (stimulation, at 2 µM). For the same molecule, in experiment [4], the insulin secretion stimulation was -2.1% (inactive). Further, the viability decrease in experiment [5] is 9.45% (inactive). For the same molecule, the tube area decrease in [6] is -21.7% (inactive). The GLP1 secretion stimulation in experiment [7] is 3.3% (inactive). Moreover, the inhibition of viability in [8] was -4.3% (inactive). The viability decrease (inhibition) was 42.5% (inactive) in [9] and 23% (inactive) in experiment [10]. Moreover, the values for the fold change in experiment [11] (setting [15]) and in experiment [11] (setting [16]) were 0.893 (inactive) and 1.25, respectively. Also, the figures for the cell count in [11] (setting [17]) and in [11] (setting [18]) were 4910 and 5500, respectively. Besides, the figures for the z-score in [12] (setting [19]) and in experiment [12] (setting [20]) were -1.23 (inactive) and 0.0318, respectively. The remaining NAD in experiment [13] was 10 nM (inactive).

As to `CC(=O)N(CC(O)CO)c1c(I)c(C(=O)NCC(O)CO)c(I)c(C(=O)NCC(O)CO)c1I` (stereo unspecified), the survival in experiment [1] was 14.3 (inactive). For the same molecule, the parasite load remaining in experiment [2] is 114% (inactive) and 69.4% (inactive). Besides, the viability in [2] was 108% and 73.4%. In addition, the nuclear beta-catenin stimulation in experiment [3] (at 10 µM) is -2.4% (inactive); in experiment [3] (stimulation, at 2 µM) it was -1.5%. For the same molecule, the insulin secretion stimulation in experiment [4] is 7% (inactive). In experiment [5], the viability decrease was -5% (inactive). In addition, the tube area decrease in experiment [6] was 1.5% (inactive). Moreover, in [7], the GLP1 secretion stimulation is -5.6% (inactive). Besides, in experiment [8], the inhibition of viability was 4.5% (inactive). Besides, the viability decrease (inhibition) is 4.9% (inactive) in experiment [9] and 0.4% (inactive) in experiment [10]. In addition, the values for the fold change in experiment [11] (setting [15]) and in [11] (setting [16]) were 0.842 (inactive) and 1.09, respectively. The cell count in experiment [11] (setting [17]) worked out at 8930; in [11] (setting [18]), 10600. Also, the z-score in experiment [12] (setting [19]) is 0.412 (inactive); in experiment [12] (setting [20]) it was -0.115. Also, the remaining NAD in experiment [13] was 10 nM (inactive).

For the origin of these results see PubChem BioAssay.
